Values joined by “and” are separate entries in the source; they are usually repeats but may differ in a detail not shown here. Identical values can stand only once. Records with an inconclusive call do not appear. Active and inactive are the calls of the source. Unless noted, the call rests on the fitted dose curve; in most records, active means well fitted curve in either direction with a large enough effect (not every such curve was filed as active); inconclusive means small, poorly fitted or top-dose-only effect, or another doubt; inactive means flat fitted curve, though single readings scatter.
Legend:
[1] = AP1 Signaling Pathway (AID 357); further: on the % scale 0 is the no-effect control and ±100 the full control effect
In short: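 AP-1-bla ME-180 cells with beta-lactamase reporter under AP-1 response element, stimulated with EC50 EGF; compounds titrated, 5 hours at 37 degrees Celsius. CCF4 read at 460/530 nm ratio; positive and negative modulators judged by AC50.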

[2] = biological target: Glucocorticoid receptor (Homo sapiens) (UniProt P04150); assay: GR-GFP Redistribution (AID 450;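 active means compounds whose dose series gives a full or clear partial fitted curve of increased nuclear translocation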; further: potency means the concentration at half of the fitted maximal effect); settings: U2OS GR-GFP nuclear translocation, laser cytometry, 2 h
[3] = Cell Viability - BJ (AID 421; calls by dose curve;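 further: potency means the concentration at half of the fitted maximal effect; cells exposed to compound for 40 hours at 37 °C before readout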); settings: BJ fibroblast viability, qHTS
In short: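 Cytotoxicity as drop in intracellular ATP (CellTiter-Glo, 20 min RT) after 40 hr compound exposure of BJ fibroblasts at 37 °C. Titrations scaled between DMSO and 100 uM tamoxifen, Hill-fitted for AC50.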

[4] = Cell Viability - Jurkat (AID 426;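 active means dose-dependent loss of cell ATP signal giving a full or clear fitted curve, ranked by lower potency value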; further: potency means the concentration at half of the fitted maximal effect); settings: qHTS
In short: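 qHTS, 1536-well; Jurkat E6-1, 5000 cells/well, complete medium; cpd 40 hr, 37 °C; CellTiter-Glo 20 min RT; luminescence. AC50 by Hill fit.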

[5] = Cell Viability - Hek293 (AID 427;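 active means compounds whose dose-response curve shows a full or clear partial loss of cell viability, called from curve shape rather than a numeric limit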;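 further: potency means the concentration at half of the fitted maximal effect; cells exposed to compound for 40 hours at 37 °C before reading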); settings: qHTS
In short: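 Luminescent ATP content (CellTiter-Glo, 20 min at room temperature) was measured after a 40 hr, 37 °C compound exposure of HEK293 cells. AC50 values came from Hill-equation fits of qHTS concentration-response data normalized to DMSO and 100 uM tamoxifen.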

[6] = Cell Viability - MRC5 (AID 434; calls by dose curve;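 further: potency means the concentration at half of the fitted maximal effect; potency reflects cytotoxicity seen as loss of intracellular ATP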); settings: MRC5 lung fibroblast viability, qHTS
In short: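 MRC5 normal human lung fibroblasts (1500/well) were treated with compounds for 40 hr at 37 °C in complete medium, and viable cells were measured as intracellular ATP by CellTiter-Glo luminescence. AC50 came from Hill fits, normalized to DMSO and 100 uM tamoxifen.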

[7] = Cell Viability - SK-N-SH (AID 435; calls by dose curve;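 further: potency means the concentration at half of the fitted maximal effect; compound exposure lasted 40 h at 37 °C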); settings: SK-N-SH neuroblastoma cell viability qHTS
In short: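 Human neuroblastoma line, 40 h exposure at 37 °C, ATP quantified via luciferase luminescence; DMSO and 100 uM tamoxifen define 0 and 100% inhibition for AC50 fitting.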

[8] = biological target: Mitogen-activated protein kinase 10 (Mus musculus) (UniProt Q61831); assay: JNK3 AlphaScreen Assay (AID 530);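 further: kinase came from lysate of stimulated human HepG2 cells; signal reports phosphorylation of biotinylated GST-cJun 1-79 at Ser73 with 10 µM ATP; on the % scale 0 is the no-effect control and ±100 the full control effect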
In short: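 Inhibitors reduce antibody binding to phosphorylated biotin-cJun, lowering AlphaScreen luminescence. Lysates from HepG2 cells pre-activated by IL-1beta plus TNF-alpha supplied JNK3; compounds were titrated.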

[9] = Cell Viability - NIH 3T3 (AID 541; active means well fitted curve in the direction sought with a large enough effect; an effect the other way counts as inactive or inconclusive; further: nearly all actives have a fitted effect of over 25% in size; further: potency means the concentration at half of the fitted maximal effect;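 on activity change, negative = cytotoxicity: plate controls were DMSO alone for no effect and tamoxifen positive control for full effect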); settings: NIH 3T3 cell viability, qHTS; activity change, negative = cytotoxicity: at 92.2 µM (top of the series)
In short: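 Luminescent ATP signal (CellTiter-Glo) served as the viability read-out after NIH 3T3 cells were exposed to compounds over a concentration range for 40 hr at 37 °C. Hill-equation modelling of concentration-response data gave AC50.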

[10] = Cell Viability - HUV-EC-C (AID 542; active means well fitted curve in the direction sought with a large enough effect; an effect the other way counts as inactive or inconclusive; further: on the % scale 0 is the no-effect control and ±100 the full control effect; nearly all actives have a fitted effect of over 35% in size)
In short: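 qHTS cytotoxicity: HUV-EC-C, 1000 cells/well, 5 hr settle, compound 40 hr 37 °C, CellTiter-Glo, luminescence. AC50 via Hill equation.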

[11] = Cell Viability - H-4-II-E (AID 543; active means well fitted curve in the direction sought with a large enough effect; an effect the other way counts as inactive or inconclusive; further: nearly all actives have a fitted effect of over 35% in size; further: potency means the concentration at half of the fitted maximal effect)
In short: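 Luminescent ATP signal (CellTiter-Glo) served as the viability read-out, with cytotoxicity seen as a concentration-dependent ATP drop. Cells were treated for 40 hours in complete medium. AC50 values derive from Hill-equation modelling.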

[12] = Cell Viability - SH-SY5Y (AID 544; active means well fitted curve in the direction sought with a large enough effect; an effect the other way counts as inactive or inconclusive;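 further: 0% = DMSO alone and -100% = 100 µM tamoxifen; nearly all actives have a fitted effect of over 55% in size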)
In short: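 Luminescent ATP read-out (CellTiter-Glo) measures loss of viable SH-SY5Y neuroblastoma cells after 40 hr compound exposure at 37 °C. AC50 values derive from standard Hill modelling of qHTS concentration-response data.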

[13] = Cell Viability - Renal Proximal Tubule (AID 545; active means well fitted curve in the direction sought with a large enough effect; an effect the other way counts as inactive or inconclusive;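 further: 0% = DMSO only and -100% = 100 µM tamoxifen; nearly all actives have a fitted effect of over 40% in size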); settings: renal proximal tubule cells viability, primary cells of rat origin; at 91.7 µM (top of the series)
In short: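 In this qHTS format, normal rat kidney-derived proximal tubule cells in complete culture medium receive compound titrations, then sit 40 hours at 37 °C before luciferase-based ATP quantitation; potency is reported as AC50 from concentration-response curves.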

[14] = Cell Viability - Mesenchymal (AID 546; active means well fitted curve in the direction sought with a large enough effect; an effect the other way counts as inactive or inconclusive;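 further: cells exposed to compound for 40 hours before reading; 0% = DMSO only and -100% = 100 µM tamoxifen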)
In short: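 Normal human renal glomerulus-derived kidney mesenchymal cells, 1000 per well in complete medium, were treated with compounds for 40 hr at 37 °C. Viability was read as intracellular ATP by CellTiter-Glo luminescence; AC50 values came from Hill-equation fits of qHTS concentration-response data.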

[15] = biological target: Cytochrome P450 1A2 (Homo sapiens) (UniProt P05177); assay: p450-cyp1a2 (AID 410; calls by dose curve; further: potency means the concentration at half of the fitted maximal effect;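 on activity change, negative = inhibition: -100% = full effect of reference inhibitor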)
In short: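 Luminescent readout of luciferin formed from Luciferin-ME by human CYP1A2; data normalized against complete inhibition by 57 uM furafylline. Enzyme 20nM, substrate 100uM at Km, 100mM KPO4 buffer, 60 min reaction at room temperature.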

[16] = NFAT Signaling Pathway (AID 444); settings: Jurkat NFAT-bla M1, carbachol, beta-lactamase ratio, 5 h; at 17.2 µM (top of the series) unless noted;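 further: carbachol stimulus at about its EC50 of 1 µM final; on the % scale 0 is the no-effect control and ±100 the full control effect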
In short: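 Jurkat cells carrying an NFAT-driven β-lactamase reporter and co-transfected muscarinic M1 receptor were treated with compound plus carbachol (1 uM final, an EC50 level) for 5 h at 37 °C. CCF4 loading followed for 1 h at RT; 460/530 nm ratio gave %activity.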

[17] = biological target: Glucocorticoid receptor (Homo sapiens) (UniProt P04150); assay: GR-EFC Redistribution (AID 451; calls by dose curve; further: potency means the concentration at half of the fitted maximal effect); settings: CHO-K1 GR-EFC translocation, beta-gal luminescence, 2 h
In short: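 CHO-K1 cells stably expressing nuclear-localized β-gal enzyme acceptor and GR fused C-terminally to the enzyme donor fragment; ligand-driven nuclear translocation restores β-gal by complementation. Compounds titrated up to 46 uM final, 2 h at 37 °C; luminescence read.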

[18] = biological target: 3',5'-cyclic-AMP phosphodiesterase 4B (Homo sapiens) (UniProt Q07343); assay: qHTS Assay for Inhibitors of PDE-IV (AID 607; active means well fitted activation curve with a large enough effect in the main read-out, with a control signal flat, not every such curve was filed as active; further: % of control where 0% means no effect)
In short: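 Cell-based read-out of cAMP via a modified cyclic nucleotide-gated channel and membrane potential dye (535/590 nm) in HEK293 cells expressing PDE4 endogenously. Compounds tested up to 22.9 uM final; 100 uM RO 20-1724 reference.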

[19] = Cell Viability - N2a (AID 540; active means well fitted curve in the direction sought with a large enough effect; an effect the other way counts as inactive or inconclusive;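 further: plate controls were DMSO alone for no effect and tamoxifen control for full effect; nearly all actives have a fitted effect of over 45% in size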); settings: N2a mouse neuroblastoma cell viability; at 92.2 µM (top of the series)
In short: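 Luminescent ATP signal (CellTiter-Glo, 20 min at room temperature) served as the viability read-out after N2a cells were treated with compounds for 40 hours at 37 °C. Concentration-response data were fitted to the Hill equation for AC50.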

Chain of Glucocorticoid receptor (Homo sapiens) (P04150 whole entry, looked up, the tested form may be a part): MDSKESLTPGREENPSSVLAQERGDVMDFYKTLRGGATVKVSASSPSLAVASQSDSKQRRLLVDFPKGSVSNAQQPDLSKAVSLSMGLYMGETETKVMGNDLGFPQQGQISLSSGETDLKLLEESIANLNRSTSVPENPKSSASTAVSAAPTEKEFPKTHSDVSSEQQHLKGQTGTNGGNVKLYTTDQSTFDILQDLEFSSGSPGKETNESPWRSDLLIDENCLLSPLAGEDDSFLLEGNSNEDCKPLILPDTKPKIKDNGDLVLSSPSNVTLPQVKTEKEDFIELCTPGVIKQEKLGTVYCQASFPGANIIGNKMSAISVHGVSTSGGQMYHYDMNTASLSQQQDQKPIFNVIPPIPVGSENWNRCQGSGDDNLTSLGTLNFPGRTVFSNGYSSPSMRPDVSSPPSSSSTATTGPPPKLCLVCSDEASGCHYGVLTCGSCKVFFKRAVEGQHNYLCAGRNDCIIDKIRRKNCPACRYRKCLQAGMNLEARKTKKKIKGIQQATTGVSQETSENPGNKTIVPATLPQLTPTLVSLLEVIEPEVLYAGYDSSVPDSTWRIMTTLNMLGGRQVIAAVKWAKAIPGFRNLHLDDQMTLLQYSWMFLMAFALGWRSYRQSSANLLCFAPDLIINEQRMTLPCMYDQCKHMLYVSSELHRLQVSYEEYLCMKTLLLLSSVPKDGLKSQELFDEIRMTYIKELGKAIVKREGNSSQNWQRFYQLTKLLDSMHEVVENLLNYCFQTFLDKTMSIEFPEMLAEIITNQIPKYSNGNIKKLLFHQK
Chain of 3',5'-cyclic-AMP phosphodiesterase 4B (Homo sapiens) (Q07343 whole entry, looked up): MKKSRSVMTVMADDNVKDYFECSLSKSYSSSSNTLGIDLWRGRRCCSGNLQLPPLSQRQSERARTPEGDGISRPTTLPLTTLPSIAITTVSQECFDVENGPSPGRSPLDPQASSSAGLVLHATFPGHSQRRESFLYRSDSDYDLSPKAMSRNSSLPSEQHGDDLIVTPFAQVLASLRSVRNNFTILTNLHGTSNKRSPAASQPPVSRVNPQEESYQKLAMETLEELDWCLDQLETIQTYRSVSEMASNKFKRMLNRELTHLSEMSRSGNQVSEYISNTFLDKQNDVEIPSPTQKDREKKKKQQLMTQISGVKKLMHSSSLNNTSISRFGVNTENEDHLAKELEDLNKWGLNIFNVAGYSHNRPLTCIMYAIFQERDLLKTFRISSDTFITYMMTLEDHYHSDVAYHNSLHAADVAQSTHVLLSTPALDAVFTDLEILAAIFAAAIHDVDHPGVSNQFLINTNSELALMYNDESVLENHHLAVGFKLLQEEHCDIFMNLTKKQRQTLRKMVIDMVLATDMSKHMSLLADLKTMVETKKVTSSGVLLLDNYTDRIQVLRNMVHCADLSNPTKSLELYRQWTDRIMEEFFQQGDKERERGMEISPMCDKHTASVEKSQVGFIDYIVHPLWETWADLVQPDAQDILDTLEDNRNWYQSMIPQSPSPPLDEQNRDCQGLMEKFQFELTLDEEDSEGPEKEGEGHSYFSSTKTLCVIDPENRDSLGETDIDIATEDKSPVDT
Chain of Cytochrome P450 1A2 (Homo sapiens) (P05177 whole entry, looked up): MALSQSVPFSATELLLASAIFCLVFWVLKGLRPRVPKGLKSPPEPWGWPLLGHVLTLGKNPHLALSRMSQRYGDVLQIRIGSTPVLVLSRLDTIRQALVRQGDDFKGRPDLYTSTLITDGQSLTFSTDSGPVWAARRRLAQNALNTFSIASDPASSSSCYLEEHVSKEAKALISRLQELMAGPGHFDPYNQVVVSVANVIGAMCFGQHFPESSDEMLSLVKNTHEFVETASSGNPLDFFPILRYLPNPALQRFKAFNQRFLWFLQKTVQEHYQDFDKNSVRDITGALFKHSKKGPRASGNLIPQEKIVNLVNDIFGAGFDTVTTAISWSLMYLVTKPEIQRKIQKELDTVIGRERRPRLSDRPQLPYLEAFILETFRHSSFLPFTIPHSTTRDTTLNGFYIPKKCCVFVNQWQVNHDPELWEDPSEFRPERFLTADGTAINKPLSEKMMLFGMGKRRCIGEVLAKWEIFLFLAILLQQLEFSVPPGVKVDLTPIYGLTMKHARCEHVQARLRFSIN

CCCCC(=O)O[C@H]1CC[C@H]2[C@@H]3CCc4cc(O)ccc4[C@H]3CC[C@]12C
inactive: outcome [1] | Potency [2] > 20.6 µM

Oc1ccc(/C=C/c2cc(O)cc(O)c2)cc1
active: Potency [9] 31.6 µM | Potency [11] 31.6 µM
inactive: outcome [1] | Potency [3] > 92 µM | Potency [4] > 92 µM | Potency [5] 52.8 µM | Potency [6] > 92 µM | Potency [7] > 92 µM | outcome [8] | Potency [10] | Potency [12] | activity change, negative = cytotoxicity [13] -14.2% | outcome [14]

CN1C(=O)OC(C)(C)C1=O
inactive: outcome [1] | Potency [15] | activity change, negative = inhibition [16] -1.31% | Potency [2] > 20.6 µM | Potency [17] > 20.6 µM | outcome [8] | outcome [18]

Cn1cc(NC(=O)c2cc(NC(=O)c3cc(NC=O)cn3C)cn2C)cc1C(=O)NCCC(=N)N
inactive: outcome [1]

CN(CCO)CC(O)Cn1cnc2c1c(=O)n(C)c(=O)n2C (stereo unspecified) (tested in a mixture with another compound)
inactive: outcome [1] | activity change, negative = inhibition [16] -24.9%

O=C(O)CCC(=O)c1ccc(-c2ccccc2)cc1
active: Potency [15] 12.6 µM
inactive: outcome [1] | activity change, negative = inhibition [16] -7.68% | Potency [2] > 20.6 µM | Potency [17] > 20.6 µM | outcome [8] | outcome [18]

CC(=O)Oc1cccc2c1C(=O)c1c(OC(C)=O)cc(C(=O)O)cc1C2=O
inactive: outcome [1] | activity change, negative = inhibition [16] -21.4% | Potency [2] > 20.6 µM

CC(=O)[C@H]1CC[C@H]2[C@@H]3C=CC4=CC(=O)CC[C@@]4(C)[C@H]3CC[C@]12C
inactive: outcome [1] | Potency [15] | Potency [17] > 20.6 µM | outcome [8] | outcome [18]

CCCOc1cc(N)ccc1C(=O)OCCN(CC)CC
inactive: outcome [1] | Potency [2] > 20.6 µM | Potency [17] > 20.6 µM | outcome [8] | outcome [18]
active: Potency [15] 12.6 µM

N[C@H](CC(=O)O)C(=O)O
inactive: outcome [1] | activity change, negative = inhibition [16] 13.7% [at 38 µM] | Potency [2] > 46 µM | Potency [17] > 46 µM | outcome [8] | outcome [18]

CC1(C)S[C@@H]2[C@H](NC(=O)C3(N)CCCCC3)C(=O)N2[C@H]1C(=O)O
inactive: outcome [1] | activity change, negative = inhibition [16] -19.8% | Potency [2] > 20.6 µM | Potency [17] > 20.6 µM | outcome [8] | outcome [18]

COc1cc(S(C)=O)ccc1-c1nc2ncccc2[nH]1 (stereo unspecified)
inactive: outcome [1] | activity change, negative = inhibition [16] 21.1% | Potency [2] > 20.6 µM | Potency [17] > 20.6 µM | outcome [18]
active: Potency [15] 0.251 µM

O=C(O)Cc1nn(Cc2ccc(Br)cc2F)c(=O)c2ccccc12
active: Potency [15] 31.6 µM
inactive: outcome [8]

CC(=O)N=c1sc(S(N)(=O)=O)nn1C
inactive: outcome [1] | Potency [15] | activity change, negative = inhibition [16] 0.015% and 12.3% | Potency [2] > 20.6 µM | Potency [17] > 20.6 µM | outcome [8] | outcome [18]

CCSc1ccc2c(c1)N(CCCN1CCN(C)CC1)c1ccccc1S2
inactive: outcome [8] | outcome [18]
active: Potency [15] 0.316 µM

OB(O)O
inactive: Potency [3] > 92 µM | Potency [4] > 92 µM | Potency [5] > 92 µM | Potency [6] > 92 µM | Potency [7] > 92 µM | outcome [8] | activity change, negative = cytotoxicity [19] -10.8% | activity change, negative = cytotoxicity [9] -22.1% | Potency [10] | Potency [11] | Potency [12] | activity change, negative = cytotoxicity [13] -6.9% | outcome [14]

Cc1cc(C)c(NC(=O)C[C@H](CC(=O)O)c2cccc3ccccc23)c(C(=O)N2CCC3(CCCC3)CC2)c1
inactive: outcome [1] | Potency [15] | activity change, negative = inhibition [16] -7.66% [at 38 µM] | Potency [2] > 46 µM | Potency [17] > 46 µM | outcome [8] | outcome [18]

O=C(O)Cc1cc(I)c(Oc2ccc(O)c(I)c2)c(I)c1
inactive: outcome [1] | activity change, negative = inhibition [16] -22.7% | Potency [2] > 20.6 µM | Potency [17] > 20.6 µM | outcome [8] | outcome [18]
active: Potency [15] 12.6 µM

CCc1cn([C@H]2C[C@H](O)[C@@H](CO)O2)c(=O)[nH]c1=O
inactive: outcome [1] | activity change, negative = inhibition [16] 23.4% | Potency [2] > 20.6 µM

C[C@]12CC[C@@H]3c4ccc(OC(=O)c5ccccc5)cc4CC[C@H]3[C@@H]1CC[C@@H]2O
inactive: outcome [1]

N[C@@H](Cc1cc(I)c(Oc2ccc(O)c(I)c2)c(I)c1)C(=O)O
inactive: outcome [1] | activity change, negative = inhibition [16] 7.62% | Potency [2] > 20.6 µM

Cc1cc(-c2ccc(N=Nc3ccc4c(S(=O)(=O)O)cc(S(=O)(=O)O)c(N)c4c3O)c(C)c2)ccc1N=Nc1ccc2c(S(=O)(=O)O)cc(S(=O)(=O)O)c(N)c2c1O
inactive: Potency [2] > 46 µM | Potency [17] > 46 µM
active: Potency [15] 12.6 µM

Cc1cccc(C)c1NC(=O)C1CCCCN1C (stereo unspecified)
inactive: outcome [1] | activity change, negative = inhibition [16] -26% | Potency [2] > 20.6 µM

CCCC(CCC)C(=O)OC1C[C@H]2CC[C@@H](C1)[N+]2(C)C (stereo partly specified)
inactive: outcome [1]
active: activity change, negative = inhibition [16] -90.3%

Nc1nccs1
inactive: Potency [3] > 92 µM | Potency [4] > 92 µM | Potency [5] > 92 µM | Potency [6] > 92 µM | Potency [7] > 92 µM | outcome [8] | activity change, negative = cytotoxicity [19] 4.71% | activity change, negative = cytotoxicity [9] -0.295% | Potency [10] | Potency [11] | Potency [12] | activity change, negative = cytotoxicity [13] 6.3% | outcome [14]

Cc1ncc(C[n+]2csc(CCO)c2C)c(N)n1
inactive: outcome [1] | activity change, negative = inhibition [16] -0.747% | outcome [8] | outcome [18]

O=C(O)c1ccc(OCCn2ccnc2)cc1
inactive: outcome [1] | activity change, negative = inhibition [16] -10.7% | Potency [2] > 20.6 µM

C/C=C/C=C/C(=O)O
inactive: Potency [3] > 92 µM | Potency [4] > 92 µM | Potency [5] > 92 µM | Potency [6] > 92 µM | Potency [7] > 92 µM | outcome [8] | activity change, negative = cytotoxicity [19] -0.963% | activity change, negative = cytotoxicity [9] 8.21% | Potency [10] | Potency [11] | Potency [12] | activity change, negative = cytotoxicity [13] -2.27% | outcome [14]

Source: PubChem BioAssay (NCATS)
